Hits are enriched below; roughly 3.8% of the tested compounds scored in any of these assays.
MITF act: activators of MITF-driven TRPM1 promoter reporter, primary screen, cell-based, SK-MEL-5, luciferase, single point. hit rate 0.75% among 300,000. SK-MEL-5 TRPM1-promoter luciferase, 24 h; % of positive control, neutral wells = 0. AID 588334, 2011. activation, % at 12.5 µM;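 active = mean activation of at least 80% with every replicate also reaching 80%; inconclusive = mean reaches 80% but some replicate falls short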;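 note: 0% = neutral control wells and 100% = parthenolide positive control wells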
HSF1 inh: HSF1 inhibitors in luciferase reporter cells, primary screen, cell-based, NIH3T3, luminescence; NIH3T3-HGL HSE-luciferase, MG132-induced, luminescence 8 h; stronger effect = lower value; hit rate 0.77% among 300,000; activity change, negative = inhibition, % at 7.5 µM (by protocol);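 active = more than half of replicate wells show activity change below -50%, luminescence cut by over half; inconclusive = some wells, but at most half, below -50%; inactive = no replicate well below -50%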;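 note: luciferase reports HSF-1 transcriptional activity via heat shock element; 0% = median of DMSO wells and -100% = zero luminescence signal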
Wnt act: Wnt/beta-catenin pathway activators, primary screen, cell-based, plate reader, single point; AID 743398, 2014; activation, % at 9.35 µM; Wnt/beta-catenin reporter cell assay, activator; hit rate 1.2% among 300,000; in the data active = activation above about 30%, passing the limit was not always enough; inconclusive = no clear call, values can overlap the other calls;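 note: 0% = neutral control wells and 100% = positive control wells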
esBAF inh: Bmi1 luciferase reporter increase in mESCs, primary screen, esBAF inhibitor project, mouse ES cells, Bmi1 luciferase knock-in, single point; 24 h; 100% = twice the neutral-well signal; reporter increase, % at 12.5 µM; hit rate 2% among 350,000; AID 602393, 2012; in the data active = activation above about 40%; inconclusive = no clear call, values can overlap the other calls;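 note: 0% = median of the plate's neutral control wells and 100% = double that signal; a rise in the Bmi1 reporter signal indicates esBAF inhibition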
HSF1 activator: HSF-1 activators, primary screen, NIH3T3-HGL cells, MG132 stress, luminescence, single point; NIH3T3-HGL HSF-1 luciferase reporter, 8 h; 100% = twice DMSO control signal; activation, % at 9 µM; hit rate 1.7% among 300,000; AID 504408, 2011;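 active = mean replicate activation of at least 50% with a set share of replicates each reaching 50%; inconclusive = only one of those two conditions met; inactive = mean below 50% and too few replicates reaching it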;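 note: 0% = median of the neutral control wells and 100% = twice that signal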
An asterisk follows results filed as active.

CC(C)NC(=O)N(C)C[C@H]1Oc2ccc(NS(=O)(=O)c3ccc(Cl)cc3)cc2C(=O)N([C@@H](C)CO)C[C@H]1C was read as esBAF inh -3.
For Cc1ccnc(NC(=O)CNC(=O)c2ccc(C)s2)c1 the results were MITF act 21, HSF1 inh -8, Wnt act -1, esBAF inh inconclusive and HSF1 activator -10.
For Cc1cccc(CS(=O)(=O)c2ncc(Cl)c(C(=O)Nc3nnc(C(C)C)s3)n2)c1 the results were MITF act -77, HSF1 inh -73*, esBAF inh -32 and HSF1 activator -78.
Cc1ccc(C(=O)Nc2ccccc2[N+](=O)[O-])cc1S(=O)(=O)N1CCOCC1 was read as MITF act -15, HSF1 inh 17, Wnt act 14, esBAF inh 34 and HSF1 activator 29.
Brc1ccc(COc2ncnc3ccccc23)cc1 was read as MITF act -4, HSF1 inh 7, Wnt act -1 and HSF1 activator 12.
`CC(c1ccccc1)N1CCN(C(=O)CCl)CC1` (configuration not stated) gave MITF act -28, HSF1 inh -94*, Wnt act 0, esBAF inh 1 and HSF1 activator -94.
Screening O=C(/C=C/c1ccccc1Cl)c1ccccc(=O)c1O returned MITF act -6, HSF1 inh 7 and HSF1 activator 5.
Screening Clc1ccccc1-c1nnc2sc(-c3ccc4c(c3)OCO4)nn12 returned MITF act 6, HSF1 inh 1, esBAF inh 13 and HSF1 activator -2.
For CC1Cc2nc(SCC(=O)c3ccccc3)n(Cc3ccccc3)c(=O)c2S1 (configuration not stated) the results were HSF1 inh 9, Wnt act 15, esBAF inh 81* and HSF1 activator 28.
`N#Cc1ccccc1OCCN1C(=O)c2ccccc2C1=O` gave MITF act 71, HSF1 inh 17, esBAF inh 56* and HSF1 activator 10.
For Cc1ccc(C)c2[nH]c(=O)c(CCNC(=O)C(C)(C)C)cc12 the results were MITF act 13, HSF1 inh -86*, Wnt act -1, esBAF inh -6 and HSF1 activator -89.
O=C(Nc1cccc(-c2ccc(N3CCCCC3)nn2)c1)c1ccco1 was read as MITF act 38, HSF1 inh 17, Wnt act 0, esBAF inh 7 and HSF1 activator 24.
Screening Cn1c(=O)oc2cc(S(=O)(=O)NCCC(=O)NC3CCCc4ccccc43)ccc21 (configuration not stated) returned MITF act -16, HSF1 inh -1, Wnt act -4, esBAF inh -4 and HSF1 activator 3.
`COc1ccc(Cn2nnnc2C(c2cc(OC)ccc2OC)N2CCC(C(N)=O)CC2)cc1` (configuration not stated) gave MITF act -3, HSF1 inh -7, esBAF inh -2 and HSF1 activator 5.
Screening Cc1ccc(O)c(-n2nc3ccccc3n2)c1 returned MITF act inconclusive, HSF1 inh 7, Wnt act 10, esBAF inh 43* and HSF1 activator 37.
For CCCc1nc2c(=O)n(C)c(=O)nc-2n(C)n1 the results were MITF act -104, Wnt act -22 and esBAF inh -52.
CCOc1ccc(C(=O)Nc2ccc3c(c2)OCCO3)cc1OC was read as MITF act 34, HSF1 inh 5, Wnt act -1, esBAF inh 67* and HSF1 activator 18.
For COc1ccc(O)c(/C=N/n2c(-c3ccco3)csc2=Nc2cccnc2)c1 the results were MITF act 7, HSF1 inh 1 and HSF1 activator -1.
`C[C@@H]1CN([C@@H](C)CO)S(=O)(=O)c2ccc(-c3cccnc3)cc2O[C@@H]1CN(C)Cc1cncnc1` gave esBAF inh -4.
O=C(C[C@@H]1C=C[C@@H](NC(=O)CCN2CCCCC2)[C@H](CO)O1)NCc1ccc(Cl)c(Cl)c1 was read as esBAF inh 3.
For O=C(C[C@H]1C[C@@H]2c3cc(NC(=O)NC4CCCCC4)ccc3O[C@@H]2[C@H](CO)O1)NCc1ccccc1 the results were esBAF inh 3.
CN1[C@@H]2c3ccc(-c4ccccc4F)c(=O)n3C[C@@H]2[C@@H](CO)[C@@H]1C(=O)Nc1nccs1 was read as esBAF inh -4.
For CC(C)n1c(SCC(=O)NC2CCCCC2)nnc1-c1ccco1 the results were MITF act -6, HSF1 inh 11, Wnt act -1, esBAF inh 0 and HSF1 activator 67*.
`C[C@@H]1CCCCO[C@@H](CN(C)C(=O)Nc2cccc3ccccc23)[C@H](C)CN([C@@H](C)CO)C(=O)c2cc(NS(C)(=O)=O)ccc2O1` gave esBAF inh 5.
Screening CC(C)c1ccccc1-n1c(-c2cccnc2)n[nH]c1=S returned MITF act -2, HSF1 inh -65*, Wnt act 1 and HSF1 activator -71.
For CO[C@H]1CN(C)C(=O)c2ccc(NC(=O)Cc3ccccc3)cc2OC[C@@H](C)NC[C@@H]1C the results were esBAF inh 1.
For O=C(O)c1ccc(CSc2nnc(-c3ccccc3)n2-c2ccccc2)cc1 the results were MITF act -4, HSF1 inh -4, Wnt act 35* and HSF1 activator -22.
CCCCn1cnc2sc(-c3ccccc3)cc2c1=O was read as MITF act 91*, HSF1 inh 32 and HSF1 activator 56*.
`CC(=O)C1=C(O)C(=O)N(c2nccs2)C1c1ccccc1` (configuration not stated) gave MITF act 3, HSF1 inh 23 and HSF1 activator 60*.
Screening COCC(=O)Nc1ccc2c(c1)C(=O)N(C)C[C@H](OC)[C@H](C)CN(Cc1cncnc1)[C@@H](C)CO2 returned esBAF inh 0.
CC1CCN(C(c2ccc(N(C)C)cc2)c2nnnn2Cc2ccccc2)CC1 (configuration not stated) was read as MITF act 7, HSF1 inh 48, esBAF inh -1 and HSF1 activator 66*.
COc1cccc(S(=O)(=O)N[C@H]2CC[C@H](CCNC(=O)Nc3cc(F)ccc3F)O[C@@H]2CO)c1 was read as esBAF inh 4.
For CC1CCCC/C1=N\Nc1ccc(S(N)(=O)=O)cc1[N+](=O)[O-] (configuration not stated) the results were MITF act -3, HSF1 inh 44, Wnt act 1 and HSF1 activator 68*.
For COCC(C)n1c(SCC(=O)Nc2ccc3c(c2)OCCO3)nc2ccccc2c1=O (configuration not stated) the results were MITF act -5, Wnt act 0 and esBAF inh 6.
Screening c1ccc(C(Cc2nc(-c3ccccn3)no2)c2ccccc2)cc1 returned MITF act 40, HSF1 inh -4, esBAF inh 29 and HSF1 activator -11.
`Cc1ccc(S(=O)(=O)/N=C(/NC(=S)Nc2cccc(C)c2)c2ccccc2)cc1` gave MITF act -1, HSF1 inh 14 and HSF1 activator 33.

Screens from PubChem BioAssay.
